Measurements from PubChem BioAssay (Tox21).
Calls of active or inactive are those of the source. Calls come from the whole dose curve; as a rule, active = well fitted curve in the direction sought with a large enough effect in the repeat runs; inconclusive = weak or mixed curves; inactive = flat fitted curve, though single readings scatter.

Experiment: qHTS assay to test for compound auto fluorescence at 460 nm (blue) in HEK293 cell free culture (AID 720681)
Settings: cell-free medium, autofluorescence 405/460 nm (blue); series mostly up to 91.3 µM
Summary of the method: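 Compounds were added to cell-free DMEM with 10% FBS and fluorescence read directly. The blue channel used 405 nm excitation and 460 nm emission, with triamterene as the reference fluorophore.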

Row | SMILES | outcome
1 | CCCc1nn(C)c2c(=O)[nH]c(-c3cc(S(=O)(=O)N4CCN(C)CC4)ccc3OCC)nc12 | inactive
2 | CO[C@@]1(NC(=O)CSC[C@@H](N)C(=O)O)C(=O)N2C(C(=O)O)=C(CSc3nnnn3C)CS[C@@H]21 | inactive
3 | CN(C)CCN(C)CCN(C)C | inactive
4 | Cc1ccc(C(=O)Nc2ccc(S(=O)(=O)O)c3cc(S(=O)(=O)O)cc(S(=O)(=O)O)c23)cc1NC(=O)c1cccc(NC(=O)Nc2cccc(C(=O)Nc3cc(C(=O)Nc4ccc(S(=O)(=O)O)c5cc(S(=O)(=O)O)cc(S(=O)(=O)O)c45)ccc3C)c2)c1 | inactive
5 | C=C(C)C(=O)OCCOCCOCCOCCOC(=O)C(=C)C | inactive
6 | OCCCCCO | inactive
7 | CCOC(=O)CCC(=O)OCC | inactive
8 | CC1(C)[C@@H]2CC[C@@]1(C)[C@H](O)C2 | inactive
9 | CCCC(C)C(=O)OCC (centres undefined) | inactive
10 | CCCCS(=O)(=O)N[C@@H](Cc1ccc(OCCCCC2CCNCC2)cc1)C(=O)O | inactive
11 | c1coc(CNc2ncnc3nc[nH]c23)c1 | inactive
12 | CCOC(=O)COc1cc(-n2ncc(C(F)(F)F)c(C)c2=O)c(F)cc1Cl | inactive
13 | CC(C)CCCO | inactive
14 | O=S(=O)(O)c1cccc2c(S(=O)(=O)O)cccc12 | inactive
15 | C=CN1CCCCCC1=O | inactive
16 | C[N+]1(C)[C@@H]2CC(OC(=O)[C@H](CO)c3ccccc3)C[C@H]1[C@@H]1O[C@@H]12 (some centres undefined) | inactive
17 | CC(C)C[C@@H](N)C(=O)O | inactive
18 | CCCCCCCCCCCCSC | inactive
19 | C=CCOCC(O)CO (centres undefined) | inactive
20 | CCOC(=O)COC(=O)c1ccccc1C(=O)OCC | inactive
21 | CCCCCCC1CCC(=O)O1 (centres undefined) | inactive
22 | CC[C@H]1OC(=O)[C@H](C)[C@@H](O[C@H]2C[C@@](C)(OC)[C@@H](O)[C@H](C)O2)[C@H](C)[C@@H](O[C@@H]2O[C@H](C)C[C@H](N(C)C)[C@H]2O)[C@](C)(OC)C[C@@H](C)C(=O)[C@H](C)[C@@H](O)[C@]1(C)O | inactive
23 | C=CC(C)(CCC=C(C)C)OC(=O)CC (centres undefined) | inactive
24 | CC(=O)c1ccc2ccccc2c1 | inactive
25 | CC(C)(C)C(=O)Oc1ccc(S(=O)(=O)Nc2ccccc2C(=O)NCC(=O)O)cc1 | inactive
26 | O=C(O)c1cc(C(=O)O)cc(C(=O)O)c1 | inactive
27 | CCC(=O)OCc1ccccc1 | inactive
28 | CC(C)C1CCC(O)CC1 (centres undefined) | inactive
29 | COc1cc(C(=O)OC(COCCC(C)C)CN2CCOCC2)cc(OC)c1OC (centres undefined) | inactive
